The values that follow come from PubChem BioAssay (Tox21).

A short description of experiment [1]: Nuclear factor erythroid 2-related factor 2/antioxidant responsive element (Nrf2/ARE) small molecule agonists: luciferase reporter gene qHTS assay in human keratinocytes (AID 1919969). Also: nearly all actives have a fitted effect of over 35% in size. Also: potency is read from the fitted curve at half-maximal effect.
For experiment [2], the target named is Gonadotropin-releasing hormone receptor (Homo sapiens) (UniProt P30968). Description: Human gonadotropin-releasing hormone receptor (GnRHR) small molecule agonists, calcium flux assay in GnRHR-HEK293 cells (AID 1920063). Also: nearly all actives have a fitted effect of over 35% in size. The gist of the method: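 Calcium-dye fluorescence, Ex/Em=480/540, recorded every 1 sec over 3 min after compound addition to GnRHR-HEK293 cells. Cells had been seeded 18 hours earlier and dye-loaded for 1 hour at 37 C. Fifteen concentrations, triplicates.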
Chain of Gonadotropin-releasing hormone receptor (Homo sapiens) (P30968 whole entry, looked up): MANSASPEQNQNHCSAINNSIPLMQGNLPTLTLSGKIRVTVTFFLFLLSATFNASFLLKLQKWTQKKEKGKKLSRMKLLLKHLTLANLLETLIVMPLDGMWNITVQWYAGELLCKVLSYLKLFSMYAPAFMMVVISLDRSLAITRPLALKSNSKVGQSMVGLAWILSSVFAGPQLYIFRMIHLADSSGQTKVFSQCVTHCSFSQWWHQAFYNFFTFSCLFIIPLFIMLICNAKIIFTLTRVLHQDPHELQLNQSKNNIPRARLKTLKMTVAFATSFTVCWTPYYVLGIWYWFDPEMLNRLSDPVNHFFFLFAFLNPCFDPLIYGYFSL

Experiment [3] addresses KiSS-1 receptor (Homo sapiens) (UniProt Q969F8). The experiment in a line: Human kisspeptin (KISS1R) small molecule agonists, calcium flux assay in KISS1R-HEK293 cells (AID 1920064; active = well fitted activation curve with a large enough effect in the repeat runs). The gist of the method: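 Calcium flux read-out: kinetic fluorescence at Ex/Em=480/540, 1 s intervals over 3 min, after pin-tool compound addition to dye-loaded KISS1R-HEK293 cells. Fifteen concentrations, triplicates.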

Experiment [4] is described as follows: G protein-coupled receptor (GPCR) small molecule agonists, calcium flux assay: HEK293 wild type cell line counter screen (AID 1920065). The gist of the method: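 Agonist mode; 18 h seeding at 37 C, 1 h dye load at 37 C; compounds pinned from DMSO, ATP as positive control; kinetic fluorescence 480/540 nm, 3 min, 1 s reads; 15 concentrations, triplicate.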
Experiment [5] in a line: p53 small molecule agonists, cell-based qHTS assay with rat liver microsomes (AID 1963578). The gist of the method:
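Each plate received p53RE-bla cells, then compound, then rat liver microsomes and NADPH (both 0.5 mg/mL final). Plates were held 16 h at 37 C, and beta-lactamase activity was detected with LiveBLAzer over 2 h.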

Experiment [6] in a line: p53 small molecule agonists, cell-based qHTS assay with rat liver microsomes: qHTS cell viability counter screen (AID 1963580). Also: nearly all actives have a fitted effect of over 45% in size. In short, it runs like this:
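Cytotoxicity counter screen: intracellular ATP measured by CellTiter-Glo luminescence in the same wells as the beta-lactamase reporter read, on HCT-116 p53RE-bla cells exposed 16 h at 37 C to compounds with rat liver microsomes and NADPH, each 0.5 mg/mL final.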

Experiment [7] is described as follows: p53 small molecule agonists, cell-based qHTS assay: qHTS cell viability counter screen (AID 1963581). Also: nearly all actives have a fitted effect of over 45% in size. In short, it runs like this: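 Cytotoxicity read-out: ATP-based luminescence (CellTiter-Glo, 30 min RT) measured in the same wells as the p53 reporter assay, HCT-116 p53RE-bla cells, 16 h compound exposure at 37 C.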
The nature of experiment [8]: p53 small molecule agonists, cell-based qHTS assay (AID 1963582; active = well fitted activation curve with a large enough effect in the signal ratio in the repeat runs, not every such curve was filed as active; the % refers to the signal ratio). The gist of the method: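 Fluorescence intensity read-out of a beta-lactamase reporter under a p53 response element. Cells were exposed to DMSO-dissolved compounds for 16 h at 37 C, then developed with FRET substrate for 2 h at RT.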
Experiment [9] in a line: cAMP Responsive Elements (CRE) small molecule agonists, cell-based qHTS assay (AID 1963590). In short, it runs like this: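 Beta-lactamase reporter readout: LiveBLAzer B/G FRET substrate, 2 h at room temperature, added after 3 h compound treatment of CRE-bla HEK 293T cells at 37 C/5% CO2.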
Experiment [10] concerns the target Beta-2 adrenergic receptor (Homo sapiens) (UniProt P07550). Description: Adrenergic beta2 receptor (ADRB2) small molecule antagonists, cell-based qHTS assay (AID 1963592). Also: nearly all actives have a fitted effect of over 50% in size. Also: potency is read from the fitted curve at half-maximal effect. In short, it runs like this: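 Assay format: CHO-ADRB2 cells, 18-20hr seeding at 37C/5% CO2, then compound plus 1nM isoproterenol agonist mix for 0.5hr RT. Homogeneous time-resolved fluorescence cAMP detection after 1hr, expressed as 665/615 nm ratio.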

The target in experiment [11] is D(2) dopamine receptor (Homo sapiens) (UniProt P14416). Description: Dopamine D2 receptor (DRD2) small molecule agonists, cell-based qHTS assay (AID 1963594). Also: nearly all actives have a fitted effect of over 35% in size. In short, it runs like this:
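HEK293 cells stably expressing human DRD2, pre-treated with PDE inhibitor Ro20-1724 (0.1 mM final) and compound 10 min at room temperature, then stimulated with NKH477 (200nM […]) for 30 min. cAMP read by HTRF (665/620 nm).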

Experiment [12] shares this target. Description: Dopamine D2 receptor (DRD2) small molecule antagonists, cell-based qHTS assay (AID 1963595; active = well fitted inhibition curve with a large enough effect in the signal ratio in the repeat runs, with a control signal flat; the % refers to the signal ratio; also: potency is read from the fitted curve at half-maximal effect). The gist of the method: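 Readout: HTRF cAMP, cAMP-d2 competing with cellular cAMP for anti-cAMP cryptate, read after 1 h. Cells: DRD2-HEK293. Conditions: 0.1 mM Ro20-1724, 12 nM quinpirole, 200 nM NKH477, 30 min RT.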
Experiment [13] in a line: p53 small molecule agonists, cell-based qHTS assay with human liver microsomes: qHTS cell viability counter screen (AID 1963579). Also: nearly all actives have a fitted effect of over 45% in size. In short, it runs like this: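 Tox21 library compounds, delivered from DMSO stocks, were tested on p53RE-bla cells together with 0.5 mg/mL human liver microsomes and 0.5 mg/mL NADPH (final) over 16 h at 37 C; CellTiter-Glo luminescence served as the cytotoxicity measure.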

The target in experiment [14] is 5-hydroxytryptamine receptor 2A (Homo sapiens) (UniProt P28223). Description: 5-hydroxytryptamine receptor 2A (HTR2A) small molecule antagonists, cell-based qHTS assay (AID 1963586). Also: nearly all actives have a fitted effect of over 45% in size. In short, it runs like this:
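CHO cells stably expressing human HTR2A were plated for 18 h at 37 C, then loaded with calcium dye for 1 h. Compounds were preincubated 5 min at room temperature before DOI (4 nM solution) was added. Kinetic fluorescence was read for 3 min.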

For experiment [15] the target is unchanged. The experiment in a line: 5-hydroxytryptamine receptor 2A (HTR2A) small molecule agonists, cell-based qHTS assay (AID 1963587). Also: nearly all actives have a fitted effect of over 30% in size. The gist of the method: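 CHO cells stably expressing human HTR2A, plated 18 h, loaded with calcium dye 1 h at 37 C. Agonist mode: compounds added and intracellular calcium fluorescence recorded kinetically for 2 min at 1 sec intervals.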

Experiment [16] deals with Muscarinic acetylcholine receptor M1 (Homo sapiens) (UniProt P11229). Description: Cholinergic receptor muscarinic 1 (CHRM1) small molecule antagonists, cell-based qHTS assay (AID 1963588). Also: nearly all actives have a fitted effect of over 40% in size. Also: potency is read from the fitted curve at half-maximal effect. The gist of the method: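 Compounds were tested at 15 concentrations in three independent runs. Dye-loaded CHRM1-CHO cells were exposed 5 min at room temperature before stimulation by acetylcholine added at 50nM. Intracellular calcium was read kinetically on FDSS for 3 min.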
Chain of Muscarinic acetylcholine receptor M1 (Homo sapiens) (P11229 whole entry, looked up): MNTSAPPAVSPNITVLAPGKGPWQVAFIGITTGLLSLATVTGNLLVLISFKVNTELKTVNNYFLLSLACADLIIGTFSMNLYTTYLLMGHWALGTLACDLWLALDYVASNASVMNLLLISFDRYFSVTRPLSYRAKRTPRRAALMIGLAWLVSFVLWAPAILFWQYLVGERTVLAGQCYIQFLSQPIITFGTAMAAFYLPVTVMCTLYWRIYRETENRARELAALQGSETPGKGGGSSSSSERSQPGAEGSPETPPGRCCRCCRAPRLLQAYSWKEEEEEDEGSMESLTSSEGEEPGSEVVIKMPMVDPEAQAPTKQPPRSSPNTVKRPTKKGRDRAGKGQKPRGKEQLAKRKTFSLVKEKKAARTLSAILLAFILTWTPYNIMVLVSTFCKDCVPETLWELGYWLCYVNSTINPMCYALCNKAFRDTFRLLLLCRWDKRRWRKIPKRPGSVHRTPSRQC

The target is the same in experiment [17]. Description: Cholinergic receptor muscarinic 1 (CHRM1) small molecule agonists, cell-based qHTS assay (AID 1963589). Also: nearly all actives have a fitted effect of over 35% in size. The gist of the method: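 Calcium flux read-out: kinetic fluorescence at 1 sec intervals after pin-tool compound addition to dye-loaded CHRM1-CHO cells (human M1). Agonist mode; 15 concentrations tested in triplicate independent runs.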
Experiment [18] is described as follows: cAMP Responsive Elements (CRE) small molecule antagonists, cell-based qHTS assay (AID 1963591; active = well fitted inhibition curve with a large enough effect in the signal ratio in the repeat runs, not every such curve was filed as active; the % refers to the signal ratio). The gist of the method: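 HEK293T CRE-bla; 18 h preincubation; compound pin-transfer; NKH477 0.25 uM final, 3 h, 37 C; LiveBLAzer FRET substrate 2 h RT.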

A number with no mark means an inactive call. Results filed as inconclusive are left out. The source made the active and inactive calls. Unless noted, calls follow the shape of the full dose curve.

Chain of D(2) dopamine receptor (Homo sapiens) (P14416 whole entry, looked up): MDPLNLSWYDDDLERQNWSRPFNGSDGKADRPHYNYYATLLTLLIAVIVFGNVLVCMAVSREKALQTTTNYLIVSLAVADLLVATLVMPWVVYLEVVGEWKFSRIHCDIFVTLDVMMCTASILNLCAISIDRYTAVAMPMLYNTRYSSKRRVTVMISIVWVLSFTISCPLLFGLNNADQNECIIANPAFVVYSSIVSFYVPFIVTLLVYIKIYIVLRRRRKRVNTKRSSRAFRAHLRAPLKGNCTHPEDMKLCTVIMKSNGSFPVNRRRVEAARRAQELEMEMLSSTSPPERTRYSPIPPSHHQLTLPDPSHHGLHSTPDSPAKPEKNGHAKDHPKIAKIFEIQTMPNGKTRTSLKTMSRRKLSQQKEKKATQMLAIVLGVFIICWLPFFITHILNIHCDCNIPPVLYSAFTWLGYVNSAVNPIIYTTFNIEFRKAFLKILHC
Chain of KiSS-1 receptor (Homo sapiens) (Q969F8 whole entry, looked up): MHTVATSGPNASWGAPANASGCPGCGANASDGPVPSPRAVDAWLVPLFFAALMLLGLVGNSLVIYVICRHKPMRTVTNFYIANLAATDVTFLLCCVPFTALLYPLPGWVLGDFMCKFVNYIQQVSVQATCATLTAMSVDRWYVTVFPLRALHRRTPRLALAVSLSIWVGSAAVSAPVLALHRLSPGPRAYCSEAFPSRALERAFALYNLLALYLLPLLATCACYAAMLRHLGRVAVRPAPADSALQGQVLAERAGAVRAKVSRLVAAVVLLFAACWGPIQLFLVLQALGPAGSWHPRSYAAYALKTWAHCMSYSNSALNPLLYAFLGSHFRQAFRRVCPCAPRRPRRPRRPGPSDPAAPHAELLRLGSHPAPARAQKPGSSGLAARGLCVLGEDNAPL
Chain of Beta-2 adrenergic receptor (Homo sapiens) (P07550 whole entry, looked up): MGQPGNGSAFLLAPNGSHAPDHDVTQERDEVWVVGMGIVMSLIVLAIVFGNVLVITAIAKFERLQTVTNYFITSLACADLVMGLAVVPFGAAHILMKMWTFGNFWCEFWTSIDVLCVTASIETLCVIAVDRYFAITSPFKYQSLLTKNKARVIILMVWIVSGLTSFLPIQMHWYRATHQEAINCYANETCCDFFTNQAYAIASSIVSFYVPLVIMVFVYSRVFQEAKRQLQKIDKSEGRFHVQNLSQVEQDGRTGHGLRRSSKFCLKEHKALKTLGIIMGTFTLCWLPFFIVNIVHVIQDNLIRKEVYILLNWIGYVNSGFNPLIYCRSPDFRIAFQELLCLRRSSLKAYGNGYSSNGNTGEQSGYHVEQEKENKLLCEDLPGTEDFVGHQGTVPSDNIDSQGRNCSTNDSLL
Chain of 5-hydroxytryptamine receptor 2A (Homo sapiens) (P28223 whole entry, looked up): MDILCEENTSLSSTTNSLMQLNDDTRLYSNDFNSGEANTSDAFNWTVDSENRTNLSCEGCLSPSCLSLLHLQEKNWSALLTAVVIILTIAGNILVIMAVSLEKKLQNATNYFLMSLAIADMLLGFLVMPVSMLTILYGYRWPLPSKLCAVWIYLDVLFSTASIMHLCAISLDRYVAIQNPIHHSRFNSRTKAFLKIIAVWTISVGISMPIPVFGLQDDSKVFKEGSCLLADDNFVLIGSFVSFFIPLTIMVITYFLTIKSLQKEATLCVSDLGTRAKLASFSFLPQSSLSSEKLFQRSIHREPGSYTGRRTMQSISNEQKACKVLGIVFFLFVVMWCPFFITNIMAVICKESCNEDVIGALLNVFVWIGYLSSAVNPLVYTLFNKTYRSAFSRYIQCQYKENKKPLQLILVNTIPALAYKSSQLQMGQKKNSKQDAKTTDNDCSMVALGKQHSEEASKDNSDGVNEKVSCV

As to `CCC(C)n1ncn(-c2ccc(N3CCN(c4ccc(OC[C@H]5CO[C@](Cn6cncn6)(c6ccc(Cl)cc6Cl)O5)cc4)CC3)cc2)c1=O` (some centres undefined), the Potency entry in [1], in experiment [2], in experiment [3], in experiment [4], in [5] and in [6] was “inactive” throughout. Besides, the Potency result in experiment [7], in experiment [8], in experiment [9], in [10], in experiment [11] and in experiment [12] was “inactive” in each case.
Consider `CN(C)C(=O)Oc1cccc([N+](C)(C)C)c1`, for which the Potency entry in experiment [1], in [2], in experiment [3], in [4], in experiment [13] and in experiment [6] was “inactive” throughout. In addition, the Potency result in experiment [7], in experiment [8], in experiment [9], in experiment [10], in experiment [11] and in experiment [12] was “inactive” throughout.
In the case of `CC(N=C(NC#N)Nc1ccncc1)C(C)(C)C` (centres undefined), the Potency entry in experiment [1], in [2], in experiment [3], in experiment [4], in experiment [13] and in experiment [6] was “inactive” in each case. Also, the Potency entry in experiment [7], in experiment [14], in experiment [15], in experiment [16], in experiment [17] and in experiment [9] was “inactive” each time. Further, the Potency entry in [18], in experiment [10], in [11] and in experiment [12] was “inactive” throughout.
Turning to `COc1cc(C(=O)OCCCN2CCCN(CCCOC(=O)c3cc(OC)c(OC)c(OC)c3)CC2)cc(OC)c1OC`, the Potency entry in [1], in [2], in experiment [3], in experiment [4], in [13] and in [6] was “inactive” throughout. Further, the Potency result in experiment [7], in [8], in experiment [14], in experiment [15], in [17] and in [9] was “inactive” in each case. For the same compound, in experiment [10], the Potency result was “inactive”. The Potency in [16] is 7.29 µM (active).
With `CCOc1ccccc1OCCN[C@H](C)Cc1ccc(OC)c(S(N)(=O)=O)c1`, the Potency entry in [1], in experiment [2], in experiment [3], in [4], in experiment [13] and in experiment [6] was “inactive” each time. In addition, the Potency entry in experiment [7], in experiment [14], in experiment [15], in [16], in [17] and in experiment [9] was “inactive” each time. For the same compound, the Potency entry in experiment [18] was “inactive”. Also, the Potency in experiment [10] is 8.41 µM (active); in [12] it was 1.19 µM (active).
As to `COc1cc(Cl)ccc1Oc1ccc(Cl)cc1Cl`, in [1], the Potency is 14.9 µM (active). Further, the Potency entry in [2], in experiment [3], in experiment [4], in experiment [13], in experiment [6] and in experiment [7] was “inactive” each time. In addition, the Potency result in experiment [14], in [15], in [16], in experiment [17], in experiment [18] and in experiment [10] was “inactive” each time. Moreover, the Potency entry in experiment [11] and in experiment [12] was “inactive” in each case.
